Bioassay records from PubChem BioAssay.
Most compounds without a hit are left out; they make up all but 10% or so of the library.
G9a block: blocks human histone lysine methyltransferase G9a; Q96KQ7; G9a H3K9 monomethylation, AlphaScreen, 2 h; Potency, µM (titrated, usually from 102 µM), without a hit: at the top dose activity, negative = inhibition, hits mostly inhibitors; 350,000 compounds, 8.8% hits; AID 504332; also: potency is read from the fitted curve at half-maximal effect; % is scaled to controls: 0 for no effect and ±100 for the full control effect; nearly all actives have a fitted effect of over 75% in size
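G9a (20 nM) preincubated 15 min RT with compounds, then 500 nM biotinylated H3K9 peptide and 20 uM SAM added; 2 h RT reaction. Monomethyl-H3K9 product detected by AlphaScreen with anti-H3K9me1 antibody, streptavidin donor and anti-rabbit IgG acceptor beads.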
Six1-Eya2 inh: inhibitors of human Six1/Eya2 interaction. activity change, % (concentration not given with the values). 360,000 compounds, 0.56% hits. Q15475+O00167. AlphaScreen GST-Six1/His-Eya2 binding, biochemical; hits give low values. AID 651725; in the data active = activity change below about -65%; inconclusive = mostly about -30% to -63%; also: % is scaled to controls: 0 for no effect and ±100 for the full control effect
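Homogeneous AlphaScreen proximity assay pairing GST-Six1 with His-tagged Eya2 (added as 5X mix: 250 nM and 500 nM) in 50 mM Tris pH 8.0, 300 mM NaCl, 1 mM TCEP. Glutathione donor and nickel acceptor beads; 1 h, 37 °C, dark.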
JMJD2A Tudor inh: JMJD2A Tudor domain (human) inhibition; AID 504339; 390,000 compounds, 4.4% hits; Potency, µM (series often up to 114 µM), for inactives: top-dose activity change, negative = inhibition, actives largely listed as inhibitors; O75164; AlphaScreen JMJD2A-Tudor / H3K4me3 peptide binding; also: potency is read from the fitted curve at half-maximal effect; % is scaled to controls: 0 for no effect and ±100 for the full control effect; nearly all actives have a fitted effect of over 50% in size
CtBP-E1A inh: blocks the CtBP interaction with E1A; AlphaScreen GST-E1A/His-CtBP binding, 1536-well; hits give low values; activity change, % (concentration not given with the values); 340,000 compounds, 0.49% hits; in the data active = activity change below about -65%; inconclusive = mostly about -30% to -63%; also: % is scaled to controls: 0 for no effect and ±100 for the full control effect
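Homogeneous bead-based format: GST-tagged E1A captured on glutathione donor beads, His-tagged CtBP on nickel acceptor beads; compounds precede bead addition by 2 h at 37 °C.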
HP1b binding inh: blocks HP1-beta chromodomain binding to methylated histone tails; P83916; AlphaScreen HP1-beta / biotin-H3K9me3 peptide binding; Potency, µM (doses to about 114 µM), for inactives: top-dose activity change, negative = inhibition, usual class: inhibitors; 390,000 compounds, 0.56% hits; AID 540317; also: potency is read from the fitted curve at half-maximal effect; nearly all actives have a fitted effect of over 70% in size
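AlphaScreen: HP1-beta (50 nM) preformed 30 min with biotin-H3(1-18)K9me3 peptide (50 nM) in PBS pH 7.4, 0.01% Tween-20. Compound added for 30 min at RT, then streptavidin donor/nickel chelate acceptor beads (10 ug/mL) for 30 min.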
BAZ2B block: blocks human BAZ2B; Q9UIF8; AlphaScreen BAZ2B-H3K14Ac peptide displacement; Potency, µM (series often up to 114 µM), without a hit: top-dose activity change, negative = inhibition, most hits filed as inhibitors; 360,000 compounds, 4.4% hits; also: potency is read from the fitted curve at half-maximal effect; % is scaled to controls: 0 for no effect and ±100 for the full control effect; nearly all actives have a fitted effect of over 60% in size
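Compounds, titrated to a top concentration of 110 uM, were incubated 30 min at room temperature with preformed BAZ2B/acetyl-K14 H3 peptide complex (50 nM each). Proximity signal was measured by AlphaScreen after 20 min with beads.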
An asterisk follows results filed as active; ? = inconclusive; . = no result shown; ! = repeats disagree; [ ] = another dose, or the depositor's remark. Unless noted, calls follow the shape of the dose curve; as a rule, active = well fitted inhibition curve with a large enough effect; inconclusive = small, poorly fitted or top-dose-only effect; inactive = no such curve, though single readings can be large or run the other way.

SMILES	G9a block	Six1-Eya2 inh	JMJD2A Tudor inh	CtBP-E1A inh	HP1b binding inh	BAZ2B block
Cc1nc2nc(CNC(=O)OC(C)(C)C)nn2c(C)c1CCC(=O)NCc1ccc(F)cc1	-5%[59 µM]	.	0%	.	22%	-1%
COC(=O)c1nn(-c2ccc(OC)cc2)c(=O)cc1NN	45µM*	-9	-2%[57.1 µM]	-20	49%	-31%
CCCCCCCCCCCCCC(=O)OCC(COP(=O)([O-])OCC[N+](C)(C)C)OC(=O)CCCCCCCCCCCCC (configuration not stated)	-11%[12.7 µM]	.	.	.	.	.
O=c1[nH]cnc(O)c1C(c1ccc(Br)cc1)c1c(O)nc[nH]c1=O	-37%	-3	-13%	.	24%	-22%
COc1ccc(Cc2nnc(NC(=O)CSc3ccc(Cl)cc3)s2)cc1OC	9%[59 µM]	.	.	.	.	-2%
Cc1ccc2[nH]c(C)c(/C=C/c3cc[n+](C)cc3)c2c1	-100%	0	-22%	-1	-18%	?
COc1ccc(COc2cc(-c3cccc(OC)c3)nc3ccc(NC(=O)c4ccc(OC)cc4)cc23)cc1	-2%[59 µM]	-17	-13%	-15	36%	-4%
Cc1ccc(S(=O)(=O)Nc2cc3c(C(=O)OCc4ccccc4)c(C)oc3c3ccccc23)c(C)c1	?	.	-26%	.	1%	-26%
O=c1oc2c3c(ccc2c2ccccc12)OCN(Cc1ccc(Cl)cc1)C3	1.4µM*	.	-15%	.	39%	-27%
COc1ccc(COc2cc(-c3cccc(OC)c3)nc3ccc(NC(=O)c4cccnc4)cc23)cc1	50µM*	-26	?	-3	-8%	-35%
Nc1c2c(nc3ccc(Br)cc13)N(Cc1ccccc1)CC2	?	-2	?	.	4%	-11%
COc1ccc(N2CCN(S(=O)(=O)CCNC(=O)Cc3ccc(Cl)cc3)CC2)cc1	-4%[59 µM]	.	-4%	.	16%[57 µM]	5%
CC(C)=CCc1c(O)cc2oc3c(CC=C(C)C)c(O)c(O)c(CC=C(C)C)c3c(=O)c2c1O	17%[12.7 µM]	-8	50µM*	1	4%	50µM*
CC(C)CN1C(=O)c2ccccc2C1(O)Cc1ccccc1 (configuration not stated)	8.9µM*	5	5%	2	50%	21%
COc1ccc(CNC(=O)c2cc3c(=O)n(Cc4cccnc4)ccc3nc2C)cc1	15%[59 µM]	.	-12%	.	27%	-9%
CCOC(=O)N1CCc2c(sc(NCc3sccc3C)c2C(=O)Nc2cc(Cl)ccc2OC)C1	3.5µM*	.	?	.	-24%	-36%
Cc1ccc(OCC(=O)N(Cc2ccc(N(C)C)cc2)C2CCS(=O)(=O)C2)cc1 (configuration not stated)	40µM*	-1	?	1	-15%	?
CC(Oc1ccc(Cl)cc1Cl)C(=O)NC(=S)N1CCc2ccccc21 (configuration not stated)	28µM*	-8	-34%	-6	17%	-22%
COc1ccc(Br)c2oc(S)cc(=O)c12	7.1µM*	-14	35µM*	.	34%	-9%
O=C(NC1CCN(Cc2ccc(Cl)cc2Cl)CC1)c1ccccc1	?	3	-9%	1	29%	-17%
CC(C(=O)O/N=C(\N)c1ccccn1)c1ccc([N+](=O)[O-])cc1 (configuration not stated)	?	0	-7%	-5	27%	56µM*
CCOC(=O)C1CCN(S(=O)(=O)c2ccc(-c3nc4ccccc4s3)s2)CC1	35µM*	7	-23%	7	39%	-34%
COc1ccc(S(=O)(=O)N2CCOC23CCN(S(=O)(=O)c2cc(F)ccc2F)CC3)cc1	-4%	-69*	-5%	2	24%	6%
Cc1ccccc1OCCC(=O)Nc1ccc(N2CCOCC2)cc1N1CCOCC1	45µM*	4	-23%	-1	3%	0%
O=C(CCn1cccc1)NCc1ccc2c(c1)OCO2	?	-6	?	-12	?	50µM*
O=C(O)c1cc2c([nH]c1=O)CCCC2	?	5	?	6	36%	-35%
